The values that follow come from PubChem BioAssay (NCI).

Test systems include HCT-15 colon; HT29 colon; SNB-75 CNS; SNB-19 CNS; U251 CNS; PC-3 prostate; SK-MEL-5 melanoma; UACC-62 melanoma; LOX IMVI melanoma; SK-MEL-28 melanoma; SK-MEL-2 melanoma; EKVX NSCLC; SN12C renal; UO-31 renal; TK-10 renal; ACHN renal; CAKI-1 renal; A498 renal; CCRF-CEM leukemia; MOLT-4 leukemia.
Assay in all cases: NCI-60 one-dose screen, 48 h (100 = growth as untreated, 0 = no growth, -100 = all killed)
Common to all, as to conditions: 10 µM unless noted

Compounds without any hit were thinned out: in the full panel of roughly 83,000, 20% have a hit.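 Values shown are percent growth following 48 h exposure of cells in 96-well plates to a single concentration of compound; below 10 was considered active.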 Unmarked numbers belong to inactive results. Calls of active or inactive are those of the source.

In the case of `C/C(=C(/c1ccc(Cl)cc1)c1ccc(OCCCN(C)C)cc1)c1ccc(Cl)cc1`, the growth was 50.4% with HCT-15 colon; 16.3% in the assay on HT29 colon; 96.4% in the assay with SNB-75 CNS; 97.3% in the assay on SNB-19 CNS; 75.9% in the assay on U251 CNS; 84.8% in the assay with PC-3 prostate. For the same molecule, the growth with SK-MEL-5 melanoma was 93.8%; in the assay with UACC-62 melanoma, 109%; with LOX IMVI melanoma it was 78.1%; in the assay on SK-MEL-28 melanoma it was 99.5%; in the assay with SK-MEL-2 melanoma, 98.5%; in the assay with EKVX NSCLC it was 98.4%. Further, the growth in the assay with SN12C renal is 93.9%; with UO-31 renal, 72.7%; in the assay on TK-10 renal, 103%; in the assay with ACHN renal, 104%; in the assay on CAKI-1 renal, 87.3%; with A498 renal, 94.8%. For the same molecule, the growth with CCRF-CEM leukemia was 73.3%; in the assay with MOLT-4 leukemia it was 71.7%.

In the case of `COc1ccc(C2=NN(C(=O)c3cc(OC)c(OC)c(OC)c3)C(c3ccc(N(C)C)cc3)C2)cc1` (stereo not given), the growth is 10.6% with HCT-15 colon; 19.1% in the assay with HT29 colon; 18.1% in the assay with SNB-75 CNS; 37.6% with SNB-19 CNS; 15.6% in the assay with U251 CNS; 20.6% in the assay on PC-3 prostate. Moreover, the growth is 5.24% (active) with SK-MEL-5 melanoma; 15.6% in the assay on UACC-62 melanoma; 28.9% with LOX IMVI melanoma; 56.3% in the assay with SK-MEL-28 melanoma; 66.5% in the assay on SK-MEL-2 melanoma; 35.6% with EKVX NSCLC. Further, the growth in the assay on SN12C renal is 31.3%; in the assay on UO-31 renal it was 19.4%; in the assay on TK-10 renal it was 56.5%; with ACHN renal, 25.8%; in the assay with CAKI-1 renal, 39.1%; in the assay with A498 renal it was -1.92% (active). The growth in the assay with CCRF-CEM leukemia is 26.7%; with MOLT-4 leukemia, 18.9%.

For the molecule `COc1ccc2cc(-c3ccc(-c4ccc(C(=N)N)s4)s3)ccc2c1`, the growth was -81.6% (active) in the assay with HCT-15 colon; -70.8% (active) with HT29 colon; 21% in the assay with SNB-75 CNS; -26.8% (active) in the assay on SNB-19 CNS; -85.9% (active) in the assay on U251 CNS; 23.1% in the assay on PC-3 prostate. Further, the growth in the assay on SK-MEL-5 melanoma is 95.1%; with UACC-62 melanoma, -16.3% (active); with LOX IMVI melanoma, -58.2% (active); with SK-MEL-28 melanoma it was 109%; in the assay with SK-MEL-2 melanoma, 95.3%; in the assay with EKVX NSCLC, 0.97% (active). Moreover, the growth was -55.2% (active) in the assay with SN12C renal; 36.6% in the assay with UO-31 renal; 89.6% in the assay on TK-10 renal; 27% in the assay on ACHN renal; 88.8% with CAKI-1 renal; 73.6% in the assay with A498 renal. In addition, the growth was -14% (active) in the assay with CCRF-CEM leukemia and 1.6% (active) in the assay with MOLT-4 leukemia.

As for `COc1cc(C2=NN(C(C)=O)C(c3ccc(N(C)C)cc3)C2)cc(OC)c1OC` (stereo not given), the growth was 102% with HCT-15 colon; 108% in the assay with HT29 colon; 96.2% in the assay with SNB-75 CNS; 89.8% with SNB-19 CNS; 97.3% with U251 CNS; 105% in the assay on PC-3 prostate. Moreover, the growth in the assay with SK-MEL-5 melanoma is 91.1%; in the assay on UACC-62 melanoma, 87.9%; in the assay on LOX IMVI melanoma, 96.5%; with SK-MEL-28 melanoma, 106%; in the assay on SK-MEL-2 melanoma it was 90%; in the assay on EKVX NSCLC it was 94.7%. Further, the growth in the assay with SN12C renal was 86.4%; with UO-31 renal it was 79.6%; in the assay with TK-10 renal, 109%; in the assay on ACHN renal it was 91.8%; in the assay on CAKI-1 renal, 15.3%; in the assay on A498 renal, 76%. Further, the growth in the assay with CCRF-CEM leukemia was 14.6%; in the assay with MOLT-4 leukemia, 80.8%.

Regarding `O=c1[nH]cnc2c1C(c1ccc(Br)cc1)c1sc3c(F)cccc3c1O2` (stereo not given), the growth in the assay with HCT-15 colon was 99.2%; with HT29 colon, 104%; with SNB-75 CNS, 85.1%; in the assay with SNB-19 CNS, 91.8%; in the assay on U251 CNS it was 95.9%; in the assay with PC-3 prostate it was 82.9%. In addition, the growth was 98.7% in the assay on SK-MEL-5 melanoma; 82.5% with UACC-62 melanoma; 99.2% with LOX IMVI melanoma; 105% with SK-MEL-28 melanoma; 110% in the assay on SK-MEL-2 melanoma; 90.9% in the assay with EKVX NSCLC. Besides, the growth in the assay with SN12C renal was 98.3%; in the assay with UO-31 renal, 76%; with TK-10 renal, 107%; in the assay with ACHN renal it was 95.1%; with CAKI-1 renal it was 82.1%; with A498 renal, 104%. For the same molecule, the growth with CCRF-CEM leukemia is -50.7% (active); in the assay on MOLT-4 leukemia, 37%.

Take `COc1ccc(C/C(C)=C(/c2ccc(OCCN3CCCCCC3)cc2)c2ccc(OC(=O)NCc3ccccc3)cc2)cc1`: the growth is 60.6% in the assay with HCT-15 colon; 13.4% in the assay on HT29 colon; 90.7% in the assay with SNB-75 CNS; 87.4% in the assay with SNB-19 CNS; 71.8% in the assay with U251 CNS; 71.8% in the assay on PC-3 prostate. Further, the growth with SK-MEL-5 melanoma is 91.2%; in the assay on UACC-62 melanoma, 88.8%; in the assay on LOX IMVI melanoma, 52.3%; in the assay on SK-MEL-28 melanoma, 98.3%; with SK-MEL-2 melanoma it was 94.9%; in the assay with EKVX NSCLC, 87.6%. The growth in the assay on SN12C renal is 71.3%; in the assay with UO-31 renal, 62.7%; with TK-10 renal, 87.8%; in the assay with ACHN renal, 101%; in the assay with CAKI-1 renal, 92.8%; with A498 renal, 97.3%. The results for the growth in the assay with CCRF-CEM leukemia and in the assay with MOLT-4 leukemia were 58% and 41.2%, respectively.

Consider `CCCCCCNc1nc(NCCCCCC)c2[nH]c(NCCCCCC)nc2n1`, for which the growth in the assay with HCT-15 colon is 88.1%; in the assay with HT29 colon, 36.6%; in the assay on SNB-75 CNS, -8.09% (active); with SNB-19 CNS, 89.8%; with U251 CNS, -32.8% (active); in the assay on PC-3 prostate it was 18.7%. Also, the growth in the assay with SK-MEL-5 melanoma was 78.1%; in the assay on UACC-62 melanoma, 81.2%; with LOX IMVI melanoma, 1.23% (active); with SK-MEL-28 melanoma, 98.2%; with SK-MEL-2 melanoma, 30.2%; with EKVX NSCLC, 44%. The growth with SN12C renal is 26.5%; with UO-31 renal, 80.9%; in the assay with TK-10 renal it was 116%; in the assay on ACHN renal, 100%; in the assay on CAKI-1 renal it was 74.1%; with A498 renal, 40.3%. The results for the growth in the assay with CCRF-CEM leukemia and in the assay with MOLT-4 leukemia were -29.6% (active) and -12.5% (active), respectively.

Turning to `Cc1nn(-c2ccccc2)c(N2CCCCC2)c1/C=N/NC(=O)Cn1c(=O)sc2ccccc21`, the growth in the assay with HCT-15 colon is 61.3%; with HT29 colon, 57.3%; with SNB-75 CNS, 75%; in the assay on SNB-19 CNS, 70.9%; with U251 CNS, 73.4%; in the assay with PC-3 prostate, 61.7%. For the same molecule, the growth in the assay with SK-MEL-5 melanoma is 73.7%; with UACC-62 melanoma, 64.3%; in the assay with LOX IMVI melanoma it was 60.3%; with SK-MEL-28 melanoma, 114%; in the assay with SK-MEL-2 melanoma, 88.9%; in the assay with EKVX NSCLC it was 74.5%. The growth is 85% with SN12C renal; 48.1% in the assay with UO-31 renal; 88.5% with TK-10 renal; 66.8% in the assay with ACHN renal; 34.7% in the assay on CAKI-1 renal; 80.7% in the assay on A498 renal. Moreover, the growth is 84.7% in the assay on CCRF-CEM leukemia and 54.7% with MOLT-4 leukemia.
